From PubChem BioAssay come the findings set out here.

Several values for one entry are separate records, joined by “and”; a condition that tells them apart may be missing. Equal values may be shown once. For some assays here: Entries with a potency or affinity are not part of this list. Activity calls are given as the source filed them. Unless noted, how the calls were made is not given here.

A short description of assay [1]: liver-stage malaria parasite growth inhibition, primary screen, cell-based, HepG2, luciferase luminescence, HepG2 viability (AID 624349; in the data active means parasite load remaining mostly below about 12%, no sharp cut-off; inactive means mostly above about 10%;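 further: 100% = mean of DMSO negative control wells on the same plate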). The settings on record: P. berghei liver stage in HepG2, luciferase luminescence, concentration not given here; parasite load remaining: stronger effect = lower value; viability: measured here: HepG2 viability without parasites.
The nature of assay [2]: Cy5 fluorescence interference with SSB-bound oligo, artefact control for HCV NS3 helicase inhibitor project, biochemical, NIH Clinical Collection, E. coli SSB (AID 743268).
The test system of assay [3] is Hepatitis C virus NS3 helicase. The assay is described as follows: HCV NS3 helicase inhibitors, primary screen, biochemical, fluorescence polarization, NIH Clinical Collection (AID 743270). The conditions noted are these: NS3 helicase binding to Cy5-dT15 DNA, stronger effect = higher value, concentration not given here.
In assay [4] the target is 6-phosphogluconate dehydrogenase, decarboxylating (Homo sapiens) (UniProt P52209). The assay is described as follows: 6PGD enzyme inhibitors, primary screen, biochemical, human, recombinant enzyme, NADPH absorbance (AID 1159550;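 active means at least 20% inhibition of 6-phosphogluconate dehydrogenase activity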). The conditions noted are these: recombinant 6PGD, NADPH absorbance 341 nm; at 10 µM; stronger effect = higher value.
Chain of 6-phosphogluconate dehydrogenase, decarboxylating (Homo sapiens) (P52209 whole entry, looked up): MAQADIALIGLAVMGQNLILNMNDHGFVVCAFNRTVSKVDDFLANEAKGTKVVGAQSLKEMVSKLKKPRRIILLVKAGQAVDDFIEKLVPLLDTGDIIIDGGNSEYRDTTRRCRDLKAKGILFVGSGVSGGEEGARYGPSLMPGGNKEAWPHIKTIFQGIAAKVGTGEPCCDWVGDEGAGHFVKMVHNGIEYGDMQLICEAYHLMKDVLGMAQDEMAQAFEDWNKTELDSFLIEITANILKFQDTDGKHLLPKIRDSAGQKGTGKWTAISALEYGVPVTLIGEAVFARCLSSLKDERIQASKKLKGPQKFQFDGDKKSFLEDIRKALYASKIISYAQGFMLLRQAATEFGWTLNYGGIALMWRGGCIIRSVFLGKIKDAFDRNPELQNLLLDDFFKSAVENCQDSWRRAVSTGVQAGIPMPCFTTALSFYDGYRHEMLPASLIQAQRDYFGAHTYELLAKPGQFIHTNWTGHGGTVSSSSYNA
Assay [5] is described as follows: sensitizers of A549 cells to miR-34 induction, primary screen, imaging, A549 dox-inducible miR-34, nuclei and caspase counts (AID 1347080;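 active means compounds whose cell count with miR-34 switched on is under 0.7 times the count with it off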). The settings on record: A549 miR-34 inducible, Hoechst nuclei count, 48 h.
Assay [6] is described as follows: survival rescue of mitochondrial mutant cells in low glucose, primary screen, MELAS cybrids, Rieske KO mouse fibroblasts, CellTiter-Glo (AID 1508586;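 active means mean z-score across replicates of 1.96 or higher in either the MELAS or the Rieske mutant cell line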;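 further: z relative to plate mean and SD of compound and empty wells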). On the technique in general: ATP-based viability assays read luminescence as a measure of living cells.
In assay [7] the target is NAD(+) hydrolase SARM1 (Homo sapiens) (UniProt Q6SZW1). The assay can be described thus: SARM1 TIR NADase inhibitors, cell lysate, NAD-Glo luminescence (AID 1508614;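 active means compound whose remaining NAD level is above about 45 nM, limit read from the data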). The settings on record: SAM-TIR HEK293T lysate NADase, at 1 µM, stronger effect = higher value.
Chain of NAD(+) hydrolase SARM1 (Homo sapiens) (Q6SZW1 whole entry, looked up, the tested form may be a part): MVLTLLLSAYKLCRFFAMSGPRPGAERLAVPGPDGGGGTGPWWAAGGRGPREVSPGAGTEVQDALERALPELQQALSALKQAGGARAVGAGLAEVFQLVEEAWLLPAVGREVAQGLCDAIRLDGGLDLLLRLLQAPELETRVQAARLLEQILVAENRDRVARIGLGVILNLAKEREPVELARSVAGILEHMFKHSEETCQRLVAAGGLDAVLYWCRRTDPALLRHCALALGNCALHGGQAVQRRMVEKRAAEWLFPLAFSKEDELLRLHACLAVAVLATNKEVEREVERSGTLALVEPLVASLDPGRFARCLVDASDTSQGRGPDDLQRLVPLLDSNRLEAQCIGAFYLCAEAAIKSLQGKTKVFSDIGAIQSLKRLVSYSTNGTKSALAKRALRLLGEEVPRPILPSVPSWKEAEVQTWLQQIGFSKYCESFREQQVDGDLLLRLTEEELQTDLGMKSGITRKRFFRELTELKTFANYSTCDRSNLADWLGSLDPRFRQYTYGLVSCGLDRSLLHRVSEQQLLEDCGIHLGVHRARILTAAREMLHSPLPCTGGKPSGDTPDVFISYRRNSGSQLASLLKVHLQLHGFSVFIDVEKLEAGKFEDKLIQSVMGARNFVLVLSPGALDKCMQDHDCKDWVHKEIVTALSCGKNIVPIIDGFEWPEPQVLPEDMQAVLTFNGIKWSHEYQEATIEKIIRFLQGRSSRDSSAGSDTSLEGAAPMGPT
The target in assay [8] is Mitogen-activated protein kinase 7 (Homo sapiens) (UniProt Q13164). The assay can be described thus: ERK5 transactivation activators in reporter cells, primary screen, cell-based, HTS (AID 1508626;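 active means luciferase signal above three times the same-plate solvent-only control wells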;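 further: luciferase driven by Gal4-ERK5 fusion binding five Gal4 sites before minimal TATA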). The settings on record: HeLa Gal4-ERK5 transactivation, 18 h, at 5 µM, stronger effect = higher value.
Chain of Mitogen-activated protein kinase 7 (Homo sapiens) (Q13164 whole entry, looked up, the tested form may be a part): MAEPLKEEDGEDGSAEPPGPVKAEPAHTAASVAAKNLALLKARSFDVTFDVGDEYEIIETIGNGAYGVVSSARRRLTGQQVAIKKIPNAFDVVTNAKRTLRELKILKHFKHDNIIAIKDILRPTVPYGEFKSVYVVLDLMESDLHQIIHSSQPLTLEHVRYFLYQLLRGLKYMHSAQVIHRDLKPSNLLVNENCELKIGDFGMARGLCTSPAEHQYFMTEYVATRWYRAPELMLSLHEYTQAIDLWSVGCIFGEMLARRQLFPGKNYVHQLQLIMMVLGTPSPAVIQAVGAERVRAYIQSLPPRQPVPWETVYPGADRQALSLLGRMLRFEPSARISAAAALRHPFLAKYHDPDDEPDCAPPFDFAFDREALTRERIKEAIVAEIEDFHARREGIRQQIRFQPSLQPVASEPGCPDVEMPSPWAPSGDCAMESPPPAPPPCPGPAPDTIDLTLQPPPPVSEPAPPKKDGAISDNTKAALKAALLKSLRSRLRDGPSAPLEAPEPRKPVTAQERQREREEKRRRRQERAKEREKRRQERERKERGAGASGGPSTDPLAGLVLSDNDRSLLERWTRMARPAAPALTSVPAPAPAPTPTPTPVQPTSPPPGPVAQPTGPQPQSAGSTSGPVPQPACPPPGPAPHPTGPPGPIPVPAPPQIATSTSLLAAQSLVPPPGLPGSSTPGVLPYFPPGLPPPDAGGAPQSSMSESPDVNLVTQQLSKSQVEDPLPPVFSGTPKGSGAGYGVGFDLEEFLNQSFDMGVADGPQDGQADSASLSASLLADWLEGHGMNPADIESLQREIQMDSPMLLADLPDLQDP
Assay [9] in a line: viability rescue of complex I mutant cybrids, primary screen, cell-based, galactose medium, ATP luminescence (AID 1645843;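 active means z-score of at least 1.8 in each of two replicates, scored against plate mean and spread of sample wells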;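 further: positive z means more ATP and so rescue of galactose-driven cybrid death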). The conditions noted are these: complex I mutant cybrid cells, 72 h, stronger effect = higher value.
The nature of assay [10]: polyglutamine-triggered caspase-3 activation inhibitors, cell-based (AID 1583). The settings on record: polyglutamine-induced caspase-3 activation, cell assay; stronger effect = higher value;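 tested at 10 µM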.
Assay [11] can be described thus: suppressors of polyQ aggregation in yeast, 75Q-TubU reporter (AID 1593). The conditions noted are these: Yeast 75Q polyglutamine aggregation reporter.
A short description of assay [12]: rescue of polyQ-huntingtin neuronal dysfunction in worms, whole organism, C. elegans mechanosensory neurons, N-terminal huntingtin (AID 1599). The settings on record: touch response, stronger effect = higher value.
Assay [13] can be described thus: inhibitors of mitochondrial cytochrome c release, biochemical, purified mitochondria (AID 1603).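 Further: mouse liver mitochondria challenged with calcium chloride; signal normalized to the plate average as 100%.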 The settings on record: stronger effect = lower value.
A short description of assay [14]: inhibitors of polyQ protein aggregation (AID 1604). The settings on record: polyglutamine-induced protein aggregation inhibition assay; stronger effect = higher value; tested at 2.5 µM.
Assay [15] can be described thus: enhancers of glutamate uptake in motor neurons, MN-1 cell line (AID 1612).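 Further: tested at 1 µM final; 0% = mean of DMSO vehicle wells on each plate; positive means more glutamate uptake than control and negative means less.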 The settings on record: MN-1 motor neuron cells, stronger effect = higher value.
Assay [16] is described as follows: suppressors of polyglutamine aggregation in yeast, 75Q-TubH (AID 1616). The settings on record: S. cerevisiae 75Q-TubH polyglutamine aggregation suppression; stronger effect = higher value.
Assay [17] is described as follows: hESC survival regulators, cell-based (AID 493140).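 Further: cells exposed to compounds for four days before counting.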 The conditions noted are these: human embryonic stem cell survival screen; stronger effect = higher value.
A short description of assay [18]: differential killing of epithelial or mesenchymal cells, primary screen, imaging, PC-3E GFP, TEM4-18 mCherry, co-culture (AID 1345086;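 active means compounds killing one labelled cell type while sparing the other, by normalised counts and ratio limits, not self-fluorescent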;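 on all read-outs here: cells exposed to compound for 72 h before imaging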;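 on red/green cell ratio (normalised): normalised mesenchymal count divided by normalised epithelial count so high means epithelial killing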). The settings on record: imaging cell counts, at 1 µM; for red/green cell ratio (normalised): actives lie on both sides, counts scaled to control wells, 1 = unselective.
[19] abbreviates: MELAS cybrid survival, CellTiter-Glo 48 h, stronger effect = higher value.
[20] abbreviates: Rieske KO mouse fibroblast survival, CellTiter-Glo 72 h.
Setting [21] is: measured here: epithelial PC-3E GFP cell survival.
Setting [22] is: measured here: mesenchymal TEM4-18 mCherry cell survival.

As to `CC[C@H](C)C(=O)O[C@H]1CCC=C2C=C[C@H](C)[C@H](CC[C@@H]3C[C@@H](O)CC(=O)O3)[C@H]21`, the parasite load remaining in [1] was 95.7% (inactive) and 85.1% (inactive). Besides, in [1], the viability (as a rule, a read-out of living cells in per cent, often relative to untreated cells) is 67.9% and 134%. Also, in [2], the fluorescence ratio is 0.91 (inactive). Further, the inhibition (as a rule, the drop in the measured response relative to a control, in per cent) in [3] is 0.66% (inactive); in [4], -1.06% (inactive). Also, the fold change in assay [5] (stronger effect = lower value, cell number ratio, induced over uninduced) was 0.923 (inactive) and 1.16 (inactive) and 1.1 (inactive); in assay [5] (measured here: relative caspase fold change +Dox/-Dox), 1.44 and 0.292 and 0.944. Besides, the cell count in assay [5] (measured here: total cells with miR-34 induction, stronger effect = lower value) is 2090 and 1930 and 4610; in assay [5] (measured here: total cells without miR-34 induction), 2270 and 1660 and 4180. In addition, the z-score was 0.801 (inactive) and -1.19 (inactive) in assay [6] (setting [19]); 0.000262 and -0.468 in assay [6] (setting [20]); -0.615 (inactive) and -0.575 (inactive) and 0.1 (inactive) in assay [9]. Moreover, the remaining NAD in assay [7] is 10 nM (inactive). For the same molecule, the luciferase signal in assay [8] was 24 AU (inactive).

For `CC(=O)N=c1sc(S(N)(=O)=O)nn1C`, the results for the inhibition in assay [10], in assay [3] and in assay [4] were 0.15%, -0.45% (inactive) and 18.8% (inactive), respectively. This molecule yielded a score in assay [11] of 0.84. In assay [12], this molecule registered a rescue above control of -0.14. The cytochrome c release ratio in assay [13] is 0.55. The molecule also yielded an inhibition of aggregation in [14] of 49.4%. Besides, the glutamate uptake change in assay [15] is -1.05%. In assay [16], this molecule had an aggregation suppression score of 1.33. For the same molecule, the survival in [17] is 5.08 (inactive). The fluorescence ratio in assay [2] is 1.01 (inactive). In [18], the red/green cell ratio (normalised) was 1.22 (inactive). Moreover, the normalised cell number in assay [18] (setting [21]) worked out at 0.92; in [18] (setting [22]), 1.12. The z-score in assay [6] (setting [19]) was -0.23 (inactive) and 0.0575 (inactive); in assay [6] (setting [20]), -0.175 and -0.724; in assay [9], 0.7 (inactive). Also, in assay [7], the remaining NAD was 10 nM (inactive). Moreover, the luciferase signal in [8] was 80 AU (inactive).

Consider `CNCCC=C1c2ccccc2CCc2ccccc21`, for which the inhibition in assay [10] is 16.9%; in assay [3], -5.91% (inactive); in [4], -10.4% (inactive). The molecule further displayed a score in [11] of 1.22. Moreover, the cytochrome c release ratio in assay [13] was 0.98. The molecule also registered an inhibition of aggregation in [14] of 72.7%. Moreover, in assay [15], the glutamate uptake change was found to be 13.8%. The same molecule yielded an aggregation suppression score in [16] of 1.32. The survival in assay [17] was 3.42 (inactive). In addition, the fluorescence ratio in assay [2] was 1.02 (inactive). Moreover, the red/green cell ratio (normalised) in assay [18] is 1.12 (inactive). For the same molecule, the values for the normalised cell number in [18] (setting [21]) and in assay [18] (setting [22]) were 1.12 and 1.26, respectively. For the same molecule, the z-score in assay [6] (setting [19]) is -0.337 (inactive); in [6] (setting [20]) it was -0.307; in assay [9], -1.28 (inactive) and -1.35 (inactive). The remaining NAD in assay [7] is 10 nM (inactive). Besides, the luciferase signal in [8] was 120 AU (inactive).

Turning to `COc1ccc(-c2oc3c(CC=C(C)C)c(O[C@@H]4O[C@H](CO)[C@@H](O)[C@H](O)[C@H]4O)cc(O)c3c(=O)c2O[C@@H]2O[C@@H](C)[C@H](O)[C@@H](O)[C@H]2O)cc1`, in [1], the parasite load remaining was 70.8% (inactive). In addition, in [1], the viability was 68.9%. The fluorescence ratio in assay [2] was 1 (inactive). In addition, the inhibition is -9.9% (inactive) in assay [3] and 4.03% (inactive) in assay [4]. Further, in [18], the red/green cell ratio (normalised) was 1.12 (inactive). In addition, the normalised cell number in assay [18] (setting [21]) was 1.01; in assay [18] (setting [22]) it was 1.13. The luciferase signal in assay [8] is 48 AU (inactive).

Take `O=C(O[C@@H]1Cc2c(O)cc(O)cc2O[C@@H]1c1cc(O)c(O)c(O)c1-c1c([C@H]2Oc3cc(O)cc(O)c3C[C@H]2OC(=O)c2cc(O)c(O)c(O)c2)cc(O)c(O)c1O)c1cc(O)c(O)c(O)c1`: in [4], the inhibition was -4.6% (inactive). The red/green cell ratio (normalised) in assay [18] is 1.06 (inactive). The results for the normalised cell number in [18] (setting [21]) and in assay [18] (setting [22]) were 0.89 and 0.94, respectively.

`O=C1CC(c2ccccc2)Oc2ccccc21` (stereo not drawn): the inhibition in [4] was 1.48% (inactive). Further, the red/green cell ratio (normalised) in assay [18] was 0.93 (inactive). The normalised cell number in assay [18] (setting [21]) came to 1.14; in assay [18] (setting [22]), 1.06.
